nsP2pro primary: inhibitors of chikungunya virus nsP2 protease. 31,000 compounds, 1.1% hits. Potency, µM (top dose mostly 24.9 µM), actives largely listed as inhibitors. Q8JUX6. AID 1964107. FRET peptide cleavage, nsP2pro, fluorescence 1 h; note: nearly all actives have a fitted effect of over 60% in size
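Recombinant nsP2pro (150 nM) was preincubated with compound 15 min at room temperature in 10 mM Tris-HCl pH 8.0, 0.01% Tween 20. Peptide 2 FRET substrate (2.5 uM) was then added and fluorescence read after 1 h. Seven-point series, up to 25 uM.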
CHIKV nsP2 cell: secondary cell-based test for CHIKV nsP2 protease inhibitors. Potency, µM (top dose mostly 51.1 µM), most hits filed as inhibitors. shares compounds with nsP2pro primary. AID 1964100. 450 compounds, 10% hits. cell-based CHIKV nsP2 protease reporter assay; note: nearly all actives have a fitted effect of over 70% in size
Target sequence (Q8JUX6 220-798 limits assumed): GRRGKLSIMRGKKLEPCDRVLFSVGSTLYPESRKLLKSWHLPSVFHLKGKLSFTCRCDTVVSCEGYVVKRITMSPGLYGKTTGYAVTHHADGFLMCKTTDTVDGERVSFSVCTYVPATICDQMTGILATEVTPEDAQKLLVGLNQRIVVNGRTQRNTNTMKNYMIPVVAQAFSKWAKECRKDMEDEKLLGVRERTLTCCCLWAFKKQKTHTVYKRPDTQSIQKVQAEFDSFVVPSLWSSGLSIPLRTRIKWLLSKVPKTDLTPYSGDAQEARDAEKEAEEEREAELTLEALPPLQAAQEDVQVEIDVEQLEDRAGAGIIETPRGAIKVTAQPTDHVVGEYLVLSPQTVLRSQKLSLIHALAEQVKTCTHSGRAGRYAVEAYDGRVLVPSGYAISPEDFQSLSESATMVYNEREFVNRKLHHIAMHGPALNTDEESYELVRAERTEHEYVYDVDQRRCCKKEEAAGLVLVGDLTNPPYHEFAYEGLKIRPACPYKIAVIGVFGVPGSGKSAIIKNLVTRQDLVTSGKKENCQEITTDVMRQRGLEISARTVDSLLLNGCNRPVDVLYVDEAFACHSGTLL
NSP2 full ctr: selectivity test for CHIKV nsP2 protease inhibitors: full-length NSP2; shares compounds with nsP2pro primary; Full-length CHIKV NSP2 protease enzymatic counterscreen; AID 1964101; 410 compounds, 39% hits; Potency, µM (top dose mostly 50.7 µM), usual class: inhibitors; note: nearly all actives have a fitted effect of over 65% in size
Furin counter: selectivity counter-screen for CHIKV nsP2 protease inhibitors: human furin. shares compounds with nsP2pro primary. Recombinant human furin enzymatic counterscreen, fluorogenic substrate. Potency, µM (series often up to 50.6 µM), usual class: inhibitors. 410 compounds, 6% hits
nsP2 NS23 pep: selectivity test for CHIKV nsP2 protease inhibitors: endogenous NS2/3 peptide; shares compounds with nsP2pro primary; 410 compounds, 34% hits; Purified CHIKV nsP2 protease, endogenous NS2/3 peptide cleavage; Potency, µM (top dose mostly 51 µM), most hits filed as inhibitors; note: nearly all actives have a fitted effect of over 55% in size
Papain counter: papain protease inhibition, counterscreen for nsP2pro inhibitors; shares compounds with nsP2pro primary; purified papain protease activity, enzymatic inhibition; Potency, µM (top dose mostly 51 µM), most hits filed as inhibitors; 410 compounds, 5% hits
nsP2pro conf qHTS: confirmation of CHIKV nsP2 protease inhibitors | 410 compounds, 43% hits | Potency, µM (doses to about 25.5 µM), actives largely listed as inhibitors | CHIKV nsP2 protease enzymatic activity, qHTS | shares compounds with nsP2pro primary | AID 1964105; note: nearly all actives have a fitted effect of over 75% in size
HCV NS3 counter: selectivity counter-screen for CHIKV nsP2 protease inhibitors: HCV NS3/4A. 410 compounds, 20% hits. Potency, µM (top dose mostly 50.9 µM), most hits filed as inhibitors. shares compounds with nsP2pro primary. HCV NS3/4A protease biochemical counterscreen; note: nearly all actives have a fitted effect of over 55% in size
Of the large screens only hits and unclear results are named; the others gave an inactive call (follow-up assays come after a bar, where shown). Many of the other results were omitted from the sample, so hits are more common in it than they were. Calls come from the whole dose curve.

COc1ccc(-c2ccc(Nc3nc(-c4ccncc4)nc4ccccc34)cc2F)cc1F	none
FC(F)(F)c1cccc(N2CCN(C(=S)Nc3ccccn3)CC2)c1	none
CCC(C)NC(=O)c1cccc(-c2ccc(OC)nn2)c1 (stereo not given)	none
FC(F)Oc1ccccc1CN(CC1CCN(C2CCCC2)CC1)CC1CCCO1 (stereo not given)	none
CCS(=O)(=O)N1CCC(Oc2cccc(C(=O)NCc3ccccn3)c2)CC1	none
CC(CO[C@@H]1O[C@H](COC(=O)/C=C/c2ccc(O)c(O)c2)[C@@H](O)[C@H](O)[C@H]1O)C1(O)COC(=O)C1 (stereo not given in full)	nsP2pro primary inconclusive | CHIKV nsP2 cell inactive | NSP2 full ctr inactive | Furin counter inactive | nsP2 NS23 pep inactive | Papain counter inactive | nsP2pro conf qHTS inactive | HCV NS3 counter inactive
COC(=O)C1CC2=CC(=O)CCC2(C)C23OC2CC2(C)C(CC[C@]24CCC(=O)O4)C13 (stereo not given in full)	none
CN(C)C/C=C/C(=O)Nc1cc2c(Nc3ccc(F)c(Cl)c3)ncnc2cc1OC1CCOC1 (stereo not given)	none
CCC(=O)OCC(=O)[C@]1(OC(=O)CC)[C@H](C)C[C@H]2[C@H]3[C@H]([C@@H](O)C[C@@]21C)[C@@]1(C)C=CC(=O)C=C1C[C@H]3Cl	none
CC(CCC(=O)N1CCn2nc(Cc3ccccc3)cc2C1)N1CCCC1 (stereo not given)	none
CC(=O)c1ccc2c(c1)N(CCCN1CCN(CCO)CC1)c1ccccc1S2	none
OCCc1ccc(O[C@@H]2O[C@H](CO)[C@@H](O)[C@H](O)[C@H]2O)cc1	none
Cc1ccc(CN(C)c2ncnc3ccc(-c4ccc5c(c4)OCO5)cc23)o1	none
C[C@@H]1CC(=O)Nc2cccc(-c3cnn(C(C)(C)C)c3)c2N1	none
Cc1cnc(NC(=O)c2ccc(-c3cccc([N+](=O)[O-])c3)o2)s1	none
O=C(NCc1ccnc2[nH]ccc12)c1ccccc1Cl	nsP2pro primary 4.5µM | CHIKV nsP2 cell 24µM | NSP2 full ctr 4.7µM | Furin counter inactive | nsP2 NS23 pep 19µM | Papain counter inactive | nsP2pro conf qHTS 12µM | HCV NS3 counter 3µM
CCN(CC)C(=O)COC(=O)c1ccc(S(C)(=O)=O)c([N+](=O)[O-])c1	none
Cc1ccc(S(=O)(=O)Nc2cc(SCC(=O)O)c(O)c3ccccc23)cc1[N+](=O)[O-]	none (no result: nsP2pro primary) | CHIKV nsP2 cell inconclusive | NSP2 full ctr 4.1µM | Furin counter inactive | nsP2 NS23 pep 2.6µM | Papain counter 18µM | nsP2pro conf qHTS 0.9µM | HCV NS3 counter inactive
NC(=O)c1ccc(F)c2c1C[C@@H](N(C1CCC1)C1CCC1)CO2	none
Fc1ccccc1C1=NC(c2ccc(C(F)(F)F)cc2)=Nc2ccccc2N1	none
COC(=O)c1c(NC(=O)C(C)N2C(=O)c3ccccc3C2=O)sc2c1C(C(=O)OC)CC2 (stereo not given)	nsP2pro primary inconclusive | CHIKV nsP2 cell inconclusive | NSP2 full ctr inconclusive | Furin counter inactive | nsP2 NS23 pep 5.8µM | Papain counter inactive | nsP2pro conf qHTS 3.6µM | HCV NS3 counter inactive
CC1(C)OC(=O)CC(O)C2(C)C1CC(=O)C1(C)C2C(O)CC2(C)C(c3ccoc3)OC(=O)C3OC321 (stereo not given)	nsP2pro primary inconclusive | CHIKV nsP2 cell inactive | NSP2 full ctr inactive | Furin counter inactive | nsP2 NS23 pep inactive | Papain counter inactive | nsP2pro conf qHTS inactive | HCV NS3 counter inactive
COC(=O)c1c(NC(=O)/C(C#N)=C/c2ccccc2)sc2c1C(C(=O)OC)CC2 (stereo not given)	none
O=C(/C=C/c1ccc(O)c(O)c1)OC[C@H]1O[C@@H](OC2CCCCC2O)[C@H](O)[C@@H](O)[C@@H]1O (stereo not given in full)	none
CCCCc1ccc(NS(=O)(=O)c2ccc(F)cc2)cc1	none
NC(=O)OCC(N)Cc1ccccc1 (stereo not given)	none

Screening results: PubChem, National Center for Advancing Translational Sciences (NCATS)
